# Measured values: PubChem BioAssay (NCATS)
# Several values for one entry are separate records, joined by “and”; a condition that tells them apart may be missing. Identical values can stand only once. Values without a mark were called inactive. Records with an inconclusive call do not appear. Entries that show only a call come without a potency. Activity calls are given as the source filed them. Unless noted, calls follow the shape of the dose curve; as a rule, active = well fitted curve in the direction sought with a large enough effect; inconclusive = small, poorly fitted or top-dose-only effect, or another doubt; inactive = no such curve, though single readings can be large; an effect the other way counts as inactive or inconclusive.
# Assays:
# MKL-2 = assay: qHTS assay to identify novel small-molecules to repurpose for Merkel cell carcinoma treatment (AID 1296009); settings: MCC and control cell lines, CellTiter-Glo viability, 72 h; series mostly up to 46 µM; also: nearly all actives have a fitted effect of over 60% in size; also: potency is read from the fitted curve at half-maximal effect
# In short: (§1)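 Cell viability measured by CellTiter-Glo following 72 hr compound treatment at 37 degree celsius, with NPC and MIPE libraries tested in 8- and 11-point concentration series.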
# UISO = assay: as above; settings: MCC and control cell lines, CellTiter-Glo viability, 72 h; series mostly up to 46 µM
# In short: as §1
# WaGa = assay: as above; settings: MCC and control cell lines, CellTiter-Glo viability, 72 h; series mostly up to 46 µM
# In short: as §1
# C33A = assay: Primary qHTS to identify gynecologic anti-cancer compounds using libraries of approved drugs and bioactive compounds (AID 1345084); settings: Gynecologic cancer cell panel viability, ATPlite luminescence, 48 h; series mostly up to 57.5 µM; also: nearly all actives have a fitted effect of over 55% in size; also: potency is read from the fitted curve at half-maximal effect
# In short: (§2)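 Five-concentration response, 48 h; readout is ATP-driven luciferase luminescence.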
# CAOV3 = assay: as above; settings: Gynecologic cancer cell panel viability, ATPlite luminescence, 48 h; series mostly up to 57.5 µM
# In short: as §2
# CASKI = assay: as above; settings: Gynecologic cancer cell panel viability, ATPlite luminescence, 48 h; series mostly up to 57.5 µM
# In short: as §2
# Es-2 = assay: as above; settings: Gynecologic cancer cell panel viability, ATPlite luminescence, 48 h; series mostly up to 57.5 µM
# In short: as §2
# HeLa = assay: as above; settings: Gynecologic cancer cell panel viability, ATPlite luminescence, 48 h; series mostly up to 57.5 µM
# In short: as §2
# Hek293T = assay: as above; settings: Gynecologic cancer cell panel viability, ATPlite luminescence, 48 h, control line for the selectivity index; series mostly up to 57.5 µM
# In short: as §2
# JEG-3 = assay: as above; settings: Gynecologic cancer cell panel viability, ATPlite luminescence, 48 h; series mostly up to 57.5 µM
# In short: as §2
# OV90 = assay: as above; settings: Gynecologic cancer cell panel viability, ATPlite luminescence, 48 h; series mostly up to 57.5 µM
# In short: as §2
# PA-1 = assay: as above; settings: Gynecologic cancer cell panel viability, ATPlite luminescence, 48 h; series mostly up to 57.5 µM
# In short: as §2
# Tov-21-G = assay: as above; settings: Gynecologic cancer cell panel viability, ATPlite luminescence, 48 h; series mostly up to 57.5 µM
# In short: as §2
# Tov112D = assay: as above; settings: Gynecologic cancer cell panel viability, ATPlite luminescence, 48 h; series mostly up to 57.5 µM
# In short: as §2
# [1] = Drug repurposing screens with cells derived from glioblastoma tumor samples (AID 1345199); settings: GBM patient neurospheres viability, ATP luminescence, 48 h; also: nearly all actives have a fitted effect of over 40% in size; also: potency is read from the fitted curve at half-maximal effect
# In short: (§3)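 Primary testing used CD133+ neurospheres from four GBM patients, seven concentrations, 48 h exposure and ATP-based viability; confirmation added three slower-growing patient lines.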
# astro = assay: as above; settings: viability, ATP luminescence, 48 h; series mostly up to 45.9 µM
# In short: as §3
# NIH3T3 = assay: qHTS assay to identify novel small-molecules to repurpose for Merkel cell carcinoma treatment (AID 1296009); settings: MCC and control cell lines, CellTiter-Glo viability, 72 h; at 44.8 µM (top of the series) unless noted; also: nearly all actives have a fitted effect of over 60% in size; also: potency is read from the fitted curve at half-maximal effect
# In short: as §1
# [2] = target: Nuclear receptor subfamily 1 group I member 2 (Rattus norvegicus) (UniProt Q9R1A7); assay: qHTS assay for small molecule activators of the rat pregnane X receptor (rPXR) signaling pathway (AID 651751; call rule not given here); settings: rPXR reporter cells, luciferase (One-Glo), 24 h
# Nuclear receptor subfamily 1 group I member 2 (Rattus norvegicus), sequence (Q9R1A7 whole entry, looked up): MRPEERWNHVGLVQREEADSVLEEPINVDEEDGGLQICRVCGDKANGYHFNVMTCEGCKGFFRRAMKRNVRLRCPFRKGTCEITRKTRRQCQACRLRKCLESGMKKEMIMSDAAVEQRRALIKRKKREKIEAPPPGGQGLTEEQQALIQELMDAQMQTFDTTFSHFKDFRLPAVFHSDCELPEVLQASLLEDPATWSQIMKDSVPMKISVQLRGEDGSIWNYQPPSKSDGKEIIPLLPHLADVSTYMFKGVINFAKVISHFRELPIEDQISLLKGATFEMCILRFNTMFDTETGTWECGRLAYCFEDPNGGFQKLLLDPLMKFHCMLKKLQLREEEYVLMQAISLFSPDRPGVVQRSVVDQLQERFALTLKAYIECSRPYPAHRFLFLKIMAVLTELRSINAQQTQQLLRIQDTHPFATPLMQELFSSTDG
# SKOV3 = assay: Primary qHTS to identify gynecologic anti-cancer compounds using libraries of approved drugs and bioactive compounds (AID 1345084); settings: Gynecologic cancer cell panel viability, ATPlite luminescence, 48 h; series mostly up to 57.5 µM; also: nearly all actives have a fitted effect of over 55% in size; also: potency is read from the fitted curve at half-maximal effect
# In short: as §2
# [3] = at 20 µM (top of the series), tumour line C
# [4] = at 21.2 µM (top of the series), tumour line B
# [5] = at 21.2 µM (top of the series), tumour line D
# [6] = at 21.3 µM (top of the series), tumour line A
# [7] = at 45.9 µM (top of the series), tumour line B
# [8] = at 45.9 µM (top of the series), tumour line D
# [9] = at 46.1 µM (top of the series), tumour line C
# [10] = at 46 µM (top of the series), tumour line A
smiles,measurement,setting,value
NCCc1ccn[nH]1,Potency,MKL-2,inactive
same,Potency,UISO,inactive
same,Potency,WaGa,inactive
same,Potency,C33A,inactive
same,Potency,CAOV3,inactive
same,Potency,CASKI,inactive
same,Potency,Es-2,inactive
same,Potency,HeLa,inactive
same,Potency,Hek293T,inactive
same,Potency,JEG-3,inactive
same,Potency,OV90,inactive
same,Potency,PA-1,inactive
same,Potency,Tov-21-G,inactive
same,Potency,Tov112D,inactive
same,"activity, negative = cell killing",[1]; [3],-4.24%
same,"activity, negative = cell killing",[1]; [4],-2.24%
same,"activity, negative = cell killing",[1]; [5],2.99%
same,"activity, negative = cell killing",[1]; [6],-21.3%
same,Potency,astro,inactive
COc1ccc(OC)c(C(O)CNC(=O)CN)c1 (configuration not stated),"activity, negative = cell killing",[1]; [6],-30.8%
C[n+]1c2cc(N)ccc2cc2ccc(N)cc21 (tested in a mixture with another compound),Potency,[1]; tumour line D,5.01 µM (active)
O=C1OCCN1/N=C/c1ccc([N+](=O)[O-])o1,outcome,NIH3T3,inactive
CN(C(=O)CN(CCO)CC(=O)N(C)C(C)(C)Cc1ccccc1)C(C)(C)Cc1ccccc1,"activity, negative = cell killing",[1]; [5],-0.577%
Clc1ccc2c(c1)CCc1cccnc1C2=C1CCNCC1,Potency,[1]; tumour line B,12.6 µM (active)
CC(O)(P(=O)(O)O)P(=O)(O)O,max response,[2],-3.46%
COc1cccc2c1C(=O)c1c(O)c3c(c(O)c1C2=O)C[C@@](O)(C(=O)CO)C[C@@H]3O[C@H]1C[C@H](N)[C@H](O)[C@H](C)O1,max response,[2],0.888% and 0.44%
CN1C(CCl)Nc2cc(Cl)c(S(N)(=O)=O)cc2S1(=O)=O (configuration not stated),Potency,C33A,inactive
same,Potency,CAOV3,inactive
same,Potency,CASKI,inactive
same,Potency,Es-2,inactive
same,Potency,HeLa,inactive
same,Potency,Hek293T,inactive
same,Potency,JEG-3,inactive
same,Potency,OV90,inactive
same,Potency,PA-1,inactive
same,Potency,SKOV3,inactive
same,Potency,Tov-21-G,inactive
same,Potency,Tov112D,inactive
same,"activity, negative = cell killing",[1]; [7],-5.52%
same,"activity, negative = cell killing",[1]; [8],-2.64%
same,"activity, negative = cell killing",[1]; [9],-28.6%
CC(=O)OCC(=O)[C@@]1(O)CC[C@H]2[C@@H]3CCC4=CC(=O)C=C[C@]4(C)[C@H]3[C@@H](O)C[C@@]21C,Potency,C33A,inactive
same,Potency,CAOV3,inactive
same,Potency,CASKI,inactive
same,Potency,Es-2,inactive
same,Potency,HeLa,inactive
same,Potency,Hek293T,inactive
same,Potency,JEG-3,inactive
same,Potency,OV90,inactive
same,Potency,PA-1,inactive
same,Potency,SKOV3,inactive
same,Potency,Tov-21-G,inactive
same,Potency,Tov112D,inactive
same,"activity, negative = cell killing",[1]; [7],-3.24%
same,"activity, negative = cell killing",[1]; [8],-10.4%
same,"activity, negative = cell killing",[1]; [10],-4.22%
same,"activity, negative = cell killing",[1]; [9],5.52%
C=C1C(=C/C=C2\CCC[C@]3(C)[C@@H]([C@H](C)/C=C/[C@@H](O)C4CC4)CC[C@@H]23)C[C@@H](O)C[C@@H]1O,Potency,C33A,inactive
same,Potency,CAOV3,inactive
same,Potency,CASKI,inactive
same,Potency,Es-2,inactive
same,Potency,HeLa,inactive
same,Potency,Hek293T,inactive
same,Potency,JEG-3,inactive
same,Potency,OV90,inactive
same,Potency,PA-1,inactive
same,Potency,SKOV3,inactive
same,Potency,Tov-21-G,inactive
same,Potency,Tov112D,inactive
CC(=O)N(O)CCCCCNC(=O)CCC(=O)N(O)CCCCCNC(=O)CCC(=O)N(O)CCCCCN,Potency,WaGa,10.6 µM (active)
same,Potency,CASKI,inactive
same,Potency,HeLa,inactive
same,Potency,OV90,6.31 µM (active)
same,Potency,SKOV3,inactive
same,Potency,Tov-21-G,inactive
same,"activity, negative = cell killing",[1]; [3],5.11%
same,"activity, negative = cell killing",[1]; [4],-16.9%
same,"activity, negative = cell killing",[1]; [5],-9.85%
same,"activity, negative = cell killing",[1]; [6],-22.8%
CCCCc1nc(Cl)c(CO)n1Cc1ccc(-c2ccccc2-c2nn[nH]n2)cc1,Potency,C33A,inactive
same,Potency,CAOV3,inactive
same,Potency,CASKI,inactive
same,Potency,Es-2,inactive
same,Potency,HeLa,inactive
same,Potency,Hek293T,inactive
same,Potency,JEG-3,inactive
same,Potency,OV90,inactive
same,Potency,PA-1,inactive
same,Potency,SKOV3,inactive
same,Potency,Tov-21-G,inactive
same,Potency,Tov112D,inactive
same,"activity, negative = cell killing",[1]; [7],-2.59%
same,"activity, negative = cell killing",[1]; [8],-10.9%
same,"activity, negative = cell killing",[1]; [9],-14.8%
same,Potency,astro,inactive
CCN1CCCC1=O,Potency,C33A,inactive
same,Potency,CAOV3,inactive
same,Potency,CASKI,inactive
same,Potency,Es-2,inactive
same,Potency,HeLa,inactive
same,Potency,Hek293T,inactive
same,Potency,JEG-3,inactive
same,Potency,OV90,inactive
same,Potency,PA-1,inactive
same,Potency,SKOV3,inactive
same,Potency,Tov-21-G,inactive
same,Potency,Tov112D,inactive
same,"activity, negative = cell killing",[1]; [7],-8.97%
same,"activity, negative = cell killing",[1]; [8],9.06%
same,"activity, negative = cell killing",[1]; [10],-27.1%
same,"activity, negative = cell killing",[1]; [9],2.13%
same,Potency,astro,inactive
